Reference: PubChem BioAssay (NCATS)
The source made the active and inactive calls. The call rests on the fitted dose curve; in most records, active means well fitted inhibition curve with a large enough effect; inconclusive means small, poorly fitted or top-dose-only effect; inactive means flat fitted curve, though single readings scatter.

The compounds below were run on Nanoluciferase (engineered Oplophorus gracilirostris luciferase) (assay: Primary Nanoluciferase (NLuc) qHTS assay for identification of artifact compounds. (AID 1845222;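 further: 0% = DMSO and -100% = no enzyme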)). Settings: NLuc-conditioned medium, Nano-Glo luminescence, 5 min; series mostly up to 54.1 µM; activity, negative = inhibition: at the top concentration.
Summary of the method: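 Compounds are pinned into diluted (1:55) conditioned medium of NLuc-expressing S16 cells and held 15 min at room temperature protected from light. Nano-Glo substrate follows, and luminescence is read 5 min later.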

| SMILES | activity, negative = inhibition |
| --- | --- |
| COc1ccccc1NC(=O)Nc1ccc2ccccc2c1 | -3.32% (inactive) |
| C=C(C)C(=O)OC1[C@@H]2C(=C)C(=O)O[C@@H]2C[C@@H](C)[C@@H]2C=CC(=O)[C@@]12C (some centres undefined) | 0% (inactive) |
| COc1cc2ncnc(Nc3ccc(Oc4ccccc4)cc3)c2cc1OC | 2.99% (inactive) |
| CCC(C)n1cc(C)c2c(C(=O)NCc3c(C)cc(C)[nH]c3=O)cc(-c3ccc(N4CCNCC4)nc3)cc21 (centres undefined) | 2.81% (inactive) |
| CC(C)[C@@H](C)/C=C/[C@@H](C)[C@H]1CC[C@H]2C3=CC=C4C[C@@H](O)CC[C@]4(C)C3=CC[C@]12C | -3.19% (inactive) |
| Cn1c(NC[C@@H](N)Cc2ccccc2)nc(-c2ccncc2)c(-c2ccc3ccccc3c2)c1=O | 3.61% (inactive) |
| CC1(C)CC[C@]2(C(=O)OC3OC(CO)C(O)C(O)C3O)CC[C@]3(C)C(=CCC4[C@@]5(C)CC[C@H](OC6OC(C(=O)O)C(O)C(O)C6O)C(CO)(CO)C5CC[C@]43C)[C@@H]2C1 (some centres undefined) | -2.38% [at 11.6 µM] (inactive) |
| Nc1ncnc2c1ncn2[C@@H]1O[C@H](CO)C[C@H]1O | 0% (inactive) |
| CCOC(=O)c1cnn(-c2ccc(NC(=O)C(Cl)=C(Cl)Cl)cc2)c1C(F)(F)F | 2.73% (inactive) |
| CC(=O)N1c2ccc(-c3ccc(C(=O)O)cc3)cc2C(Nc2ccc(Cl)cc2)CC1C (centres undefined) | -4.07% (inactive) |
| COc1ccc(C(=O)N(CCC(C)C)Cc2nc(C)c(C)n2Cc2ccccc2C)c(OC)c1 | -21.5% (inactive) |
| O=C(Nc1ccc(F)cc1)N1CCc2ccccc2C1c1ccc(C(F)(F)F)cc1 (centres undefined) | -8.33% (inactive) |
| Cc1ccc(C(=O)N2CCN(c3ccc([N+](=O)[O-])cc3)CC2)cc1Cl | 0.0175% (inactive) |
| CN(C)C(=O)c1cc2cnc(Nc3ccc(N4CCNCC4)cn3)nc2n1C1CCCC1 | 3.27% (inactive) |
| C=C1/C(=C/C=C2\CCC[C@]3(C)[C@@H]([C@H](C)/C=C/C(=O)C4CC4)CC[C@@H]23)C[C@@H](O)C[C@@H]1O | -15.8% (inactive) |
| CC1OC2OC3C(OCC(O)C3O)OC(=O)C34CCC(C)(C)CC3C3=CCC5C6(C)CC(O)C(OC7OC(CO)C(O)C(O)C7OC7OCC(OC(=O)CC(C)(O)CC(=O)OC1C(OC1OCC(O)C(O)C1O)C2O)C(O)C7O)C(C)(CO)C6CCC5(C)C3(C)CC4O (centres undefined) | 3.2% [at 25.7 µM] (inactive) |
| CC(C)(C)c1ccc(-c2nc3ccccc3[nH]2)cc1 | 0.946% [at 25.7 µM] (inactive) |

| SMILES | activity, negative = inhibition |
| --- | --- |
| COc1cc(O)c(C(=O)CCc2ccc(O)cc2)c(O[C@@H]2O[C@H](CO)[C@@H](O)[C@H](O)[C@H]2O)c1 | -3.88% [at 25.7 µM] (inactive) |
| CCN1CCN(Cc2ccc(-c3cc4c(NC(C)c5ccccc5)ncnc4[nH]3)cc2)CC1 (centres undefined) | -2.03% (inactive) |
| CN1CCN(C(=O)c2ccc(Nc3nccc(-c4cccs4)n3)cc2Cl)CC1 | 1.84% (inactive) |
| Cc1ccc2c(Nc3ccc(Cl)cc3)nccc2c1Nc1ncccc1-c1ncnc2nc[nH]c12 | 1.92% (inactive) |
| COc1ccccc1-c1cc(Nc2cccc(CS(N)(=O)=O)c2)ncn1 | -5.85% (inactive) |
| Cc1ccc(C2(COC(=O)C(C)C)CO2)c(OC(=O)C(C)C)c1 (centres undefined) | -9.9% (inactive) |
| CC1(C)CC23[C@@H]4CC(=O)[C@@H]2COC(=O)[C@@H]3CC[C@H]41 | 2.27% (inactive) |
| COc1cc2ncnc(Oc3cccc(NC(=O)Nc4cc(C(C)(C)C(F)(F)F)on4)c3)c2cc1OC | 0% (inactive) |
| O=C(NNc1ccccc1)c1ccncc1 | -0.779% (inactive) |
| CN(CCCNC(=O)c1ccc2nc3c(c(Cl)c2c1)CCCC3)Cc1ccccc1 | 2% (inactive) |
| C=CC(=O)Nc1cc(Nc2nccc(-c3cn(C)c4ccccc34)n2)c(OC)cc1N(C)CCN(C)C | 0% (inactive) |
| OCC(Cc1ccccc1)Nc1nc(Oc2ccc3c(c2)CCC3)nc2c1ncn2Cc1ccc(-c2ccccc2)cc1 (centres undefined) | 1.54% (inactive) |
| O=C(NC(NC(=S)Nc1ccc(F)c([N+](=O)[O-])c1)C(Cl)(Cl)Cl)C(c1ccccc1)c1ccccc1 (centres undefined) | -3.62% [at 25.7 µM] (inactive) |
| CC1CCC2C(=CCC(O)C2(C)C)C1(C)Cc1c(O)cc(CO)c(C=O)c1O (centres undefined) | 0% (inactive) |
| CCCCn1c(-c2ccccc2)nc(-c2ccccc2)c1CN(Cc1ccc2c(c1)OCO2)Cc1ccc2c(c1)OCO2 | -3.85% (inactive) |
| COc1ccc(CNC(=O)Nc2ncc([N+](=O)[O-])s2)cc1 | -16.9% (inactive) |
| O=C(NCc1ccc(Oc2ccccc2)cc1)c1nc(-c2cc(Br)c(O)c(Br)c2)no1 | 0% (inactive) |
